# TEAD-YAP inh = TEAD-YAP interaction inhibition; HEK-TIYL cells, TEAD-Gal4/YAP UAS-luciferase luminescence; inhibition, % at 9.12 µM; 640,000 tested, 1.4% active; AID 1259422; in the data active means inhibition above about 32%;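 further: 0% = median of test compound wells and 100% = reference inhibitor wells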
# GPR151 activ = activates the human receptor GPR151; Q8TDV0; PathHunter beta-arrestin GPR151 cells, luminescence; activation, % at 11.2 µM; 650,000 tested, 1% active; AID 1508602; in the data active means activation above about 4.9%;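 further: 0% = median of compound wells and 100% = cells with positive control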
# MITF inh = blocks human microphthalmia-associated transcription factor; O75030; AlphaScreen MITF homodimerization, bead proximity signal; inhibition, % at 2.6 µM; 650,000 tested, 0.91% active; in the data active means inhibition above about 50%;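 further: 0% = vehicle wells with protein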
# FBW7 act = activators of human E3 ligase FBW7; AID 1259310; 650,000 tested, 0.13% active; normalized activity (activation), % at 26.1 µM; Q969H0; AlphaScreen FBW7–phospho-cyclin E peptide binding, activator screen; in the data active means normalized activity above about 1.9%;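 further: purified mutant Fbw7 with reduced substrate affinity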
# Target sequence (Q969H0 whole entry, looked up): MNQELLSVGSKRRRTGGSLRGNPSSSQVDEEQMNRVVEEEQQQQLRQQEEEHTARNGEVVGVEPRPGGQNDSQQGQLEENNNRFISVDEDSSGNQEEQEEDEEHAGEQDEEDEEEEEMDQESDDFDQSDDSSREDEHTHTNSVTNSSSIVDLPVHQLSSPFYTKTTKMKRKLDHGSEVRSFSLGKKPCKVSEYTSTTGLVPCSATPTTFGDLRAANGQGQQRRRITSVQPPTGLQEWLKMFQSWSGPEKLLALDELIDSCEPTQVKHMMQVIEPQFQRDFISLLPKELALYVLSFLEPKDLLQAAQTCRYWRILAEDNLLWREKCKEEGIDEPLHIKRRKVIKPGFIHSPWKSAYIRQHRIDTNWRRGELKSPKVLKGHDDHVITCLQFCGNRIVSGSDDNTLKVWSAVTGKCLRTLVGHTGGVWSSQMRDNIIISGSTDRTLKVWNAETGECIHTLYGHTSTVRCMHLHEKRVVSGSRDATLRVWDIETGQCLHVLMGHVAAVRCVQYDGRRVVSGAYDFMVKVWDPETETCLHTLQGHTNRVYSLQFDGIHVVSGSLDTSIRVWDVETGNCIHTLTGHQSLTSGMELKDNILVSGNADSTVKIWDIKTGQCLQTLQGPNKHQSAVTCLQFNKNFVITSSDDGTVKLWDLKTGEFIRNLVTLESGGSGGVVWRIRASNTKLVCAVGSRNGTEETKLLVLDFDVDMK
# MITF inh conf = human MITF inhibition, confirmation; shares compounds with MITF inh; AlphaScreen MITF homodimerization, biotin/His-MITF beads; inhibition, % at 2.6 µM; 4,700 tested, 16% active; AID 1259372;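 active means inhibition above a cutoff derived from the DMSO control wells, cut at about 28% in these data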;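 further: 0% = MITF dimer wells with DMSO only; inhibitors lower the bead chemiluminescence by keeping MITF from dimerizing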
# AS interf DR = AlphaScreen optical interference, dose response counter-screen; shares compounds with MITF inh; AlphaScreen optical interference counterscreen, cell-free; IC50, µM; 480 tested, 6% active; call rule not given here
# AlphaScreen intf2 = counter-screen: compounds optically interfering with AlphaScreen. shares compounds with MITF inh. LysRS AlphaScreen counterscreen, signal interference, triplicate. inhibition, % at 2.6 µM. 4,700 tested, 7.6% active. AID 1259376;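 active means inhibition above a cutoff derived from the DMSO control wells, cut at about 30% in these data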
# * hit, by the source's call; nt = no result shown; ! = repeats disagree. Compounds with a hit are over-represented: about 3.4% of the library has one in this group of screens.
SMILES,TEAD-YAP inh,GPR151 activ,MITF inh,FBW7 act,MITF inh conf,AlphaScreen intf2,others
CCOC(=O)C1C2NC(=S)N(CC)C1(C)Oc1ccc(Br)cc12 (stereo unspecified),15,1,53*,0,31*,25,AS interf DR=>6.3
Cc1ccc(S(=O)(=O)N(C)c2ccc(C(=O)N3CCN(Cc4ccccc4)CC3)cc2)cc1,2,-1,-25,0,nt,nt,
CCC(C)N1CCN(Cc2ccccc2)CC1 (stereo unspecified),11,0,66*,0,-4,-8,
CC1CCN(Cc2ccc(NC(=O)CCc3nc(C4=CCN(C)CC4)no3)cc2)CC1,8,2,50,3.9*,nt,nt,
CCc1ccc(CN2CCN(Cc3ccccc3F)CC2)cc1,-5,0,71*,0,-3,0,
COc1ccccc1CCNCc1ccccc1OC,-7,0,52*,0,2,-8,
O=[N+]([O-])c1ccc(N2CCN(Cc3cc(F)ccc3F)CC2)cc1,0,-1,58*,0,1,5,
COc1cccc(CN2CCN(Cc3ccc(Cl)cc3)CC2)c1,-19,3,79*,0,17,17,
CN1CCN(Cc2ccccc2[N+](=O)[O-])CC1,9,0,47,0,nt,nt,
CC1CN(c2ccc([N+](=O)[O-])c(N3CCOCC3)c2)CCN1 (stereo unspecified),8,-1,14,0,nt,nt,
COc1ccc(CN2CCN(Cc3ccccc3Cl)CC2)cc1,3,-1,81*,0,0,9,
CCCC1=C(C(=O)OCC)C2(C(=O)Nc3ccccc32)C(C(=O)OCCOC)=C(N)O1 (stereo unspecified),6,-1,4,0,nt,nt,
O=C1CC[C@@H]2CN(C3CCCC3)CC[C@@H]2N1Cc1cccnc1,8,-1,-1,0,nt,nt,
Cc1ccc(CN2CCN(C(C)C)CC2)cc1,7,0,54*,0,-4,-6,
Cc1ccc(-n2c(/C=C\c3ccc(F)cc3)nc3ccccc3c2=O)c([N+](=O)[O-])c1,6,0,8,0,nt,nt,
CCc1ccc(CN2CCN(Cc3ccc(CC)cc3)CC2)cc1,8,1,67*,0,3,4,
Cc1nc2ccc(P(=O)(O)O)cc2s1,6,3,55*,0,12,40*,
CN1C(=O)NC(=O)/C(=C/c2cccs2)C1=O,-3,3,11,0,nt,nt,
OCCN1CCN(Cc2cccc(Cl)c2Cl)CC1,-7,-1,65*,0,-2,0,
OC1(c2ccc(F)cc2)C[N+]2=C(SCCC2)N1Cc1ccccc1 (stereo unspecified),-1,-1,5,0,nt,nt,
COc1ccc(N2C(=O)/C(=C\c3ccc(C)o3)C(=O)NC2=S)cc1,-2,-1,-3,0,nt,nt,
O=C(Cc1noc2ccccc12)N1CCN(Cc2nc3ccccc3[nH]2)CC1,4,2,77*,0,5,17,
O=C(Nc1ccc(Br)cc1C(=O)c1ccccc1Cl)c1ccc(Cl)cc1Cl,9,1,1,0,nt,nt,
Fc1ccc(CN2CCN(Cc3cccc(F)c3)CC2)cc1,-2,-1,45,0,nt,nt,
O=C(COc1ccccc1Cl)N1CCN(Cc2ccccc2)CC1,-4,0,0,0,nt,nt,
SMILES,TEAD-YAP inh,GPR151 activ,MITF inh,FBW7 act,MITF inh conf,AlphaScreen intf2,others
CCOC(=O)C1C2NC(=S)N(c3ccc(C)cc3)C1(C)Oc1c(OCC)cccc12 (stereo unspecified),-17,0,53*,-1,41*,26,
Cc1cccc(CN2CCN(Cc3cccc(F)c3)CC2)c1,3,-1,76*,0,2,7,
O=c1[nH]c(=S)[nH]c(O)c1N=Nc1ccc2c(c1)OCCO2,-28,-9,-8,0,nt,nt,
COc1ccccc1OCC(=O)N1CCN(Cc2nc3ccccc3[nH]2)CC1,-13,3,75*,-1,8,22,
COc1ccccc1CN1CCN(Cc2ccccc2C)CC1,-8,0,78*,0,7,9,
CN1CCN(c2ccc([N+](=O)[O-])cc2C(F)(F)F)CC1,-2,1,5,0,nt,nt,
CN1CCN(Cc2c(O)ccc3ccccc23)CC1,-3,1,-12,0,nt,nt,
O=P(O)(O)C(Cl)(Cl)P(=O)(O)O,-7,1,77*!,0,63*,-7,
COc1ccccc1NC(=O)CN1C(=O)CN=C(c2ccccc2)c2cc(Cl)ccc21,0,0,2,0,nt,nt,
CCn1nc(-c2ccc([N+](=O)[O-])cc2)nc2c(=O)n(C)c(=O)nc1-2,70*,-8,9,0,nt,nt,
CCOC(=O)C1=C(C)OC(N)=C(C#N)C12C(=O)Nc1ccc(Br)cc12 (stereo unspecified),0,1,4,0,nt,nt,
O=[N+]([O-])c1c(Br)ccc2c1no[n+]2[O-],-10,0,90*,0,80*,5,AS interf DR=>9.1
CCOC(=O)C1C2NC(=S)N(c3ccc(F)cc3)C1(C)Oc1ccc([N+](=O)[O-])cc12 (stereo unspecified),10,1,30,0,nt,nt,
C=CCNC(=O)c1c(N)n(CCCCCC)c2nc3ccccc3nc12,5,2,5,1,nt,nt,
CN1c2ccccc2N(C)C1c1cccnc1,8,-1,7,0,nt,nt,
CCC(CC)N1CCN(Cc2ccc(OC)c(OC)c2OC)CC1,10,-1,74*,0,1,4,
COc1ccc(CN2CCN(Cc3cccc(Br)c3)CC2)cc1Br,-1,2,76*,0,12,1,
Cc1ccc(CN2CCN(Cc3cccc(C)c3)CC2)cc1,7,1,64*,0,9,18,
COc1ccc(C2C(C#N)=C(N)Oc3c2c(=O)oc2ccccc32)cc1OC (stereo unspecified),5,1,-3,0,nt,nt,
O=C1CC(=O)N(c2ccc(Br)cc2)C(=O)N1,-4,-1,-1,0,nt,nt,
Cc1ccccc1CN1CCN(C(C)C)CC1,-8,-2,78*,0,-7,1,
O=C1NC(=O)N(c2ccc(Br)cc2)C(=O)/C1=C/c1ccc(O)cc1,-1,2,16,0,nt,nt,
NNC(=O)c1nonc1NCNc1nonc1C(=O)NN,1,0,-7,0,nt,nt,
O=c1c(CN2CC=C(c3ccc(F)cc3)CC2)coc2ccccc12,18,2,-7,0,nt,nt,
COc1ccc(OC)c(CN2CCN(C(C)C)CC2)c1,1,0,72*,0,4,4,
CCN1CCN(Cc2c(Cl)cccc2Cl)CC1,7,0,69*,0,-2,2,
CCOc1ccc(CN(CCc2ccc3c(c2)OCO3)Cc2ccccc2)cc1,-4,2,15,0,nt,nt,
Clc1cccc(CN2CCN(Cc3cccc(Br)c3)CC2)c1,10,0,50,0,nt,nt,
CCOc1ccc(CN(CCc2ccc3c(c2)OCO3)Cc2ccc([N+](=O)[O-])cc2)cc1,3,-3,54*,0,1,15,
